Results on 65 compounds are retold here after PubChem BioAssay AID588342 (National Center for Advancing Translational Sciences (NCATS), 2011).

Among all 360,000 compounds or so, about 25,000 (6.9%) were called active. Another 9% or so got no clear call; they are omitted. The call rests on the fitted dose curve; in most records, active means well fitted inhibition curve with a large enough effect; inconclusive means small, poorly fitted or top-dose-only effect; inactive means flat fitted curve, though single readings scatter. The entries come from a sample that favours actives as a whole. Where a call stands in place of a potency, no number is given.

Chain of Luciferin 4-monooxygenase (Photinus pyralis) (P08659 whole entry, looked up): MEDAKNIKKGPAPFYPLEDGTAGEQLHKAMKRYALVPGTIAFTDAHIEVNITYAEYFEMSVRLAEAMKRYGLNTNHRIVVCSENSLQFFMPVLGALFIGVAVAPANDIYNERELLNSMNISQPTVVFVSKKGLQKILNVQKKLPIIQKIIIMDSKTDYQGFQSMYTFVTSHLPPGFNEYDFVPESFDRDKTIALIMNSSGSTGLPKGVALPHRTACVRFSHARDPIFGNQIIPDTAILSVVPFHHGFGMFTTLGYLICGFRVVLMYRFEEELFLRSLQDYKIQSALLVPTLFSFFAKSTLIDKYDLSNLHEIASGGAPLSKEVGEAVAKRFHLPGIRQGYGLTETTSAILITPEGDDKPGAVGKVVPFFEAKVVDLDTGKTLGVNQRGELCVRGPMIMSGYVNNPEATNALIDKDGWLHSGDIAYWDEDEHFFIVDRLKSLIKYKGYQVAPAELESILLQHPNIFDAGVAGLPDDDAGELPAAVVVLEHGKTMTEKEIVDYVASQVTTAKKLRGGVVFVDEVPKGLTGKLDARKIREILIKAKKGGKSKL

This assay has as its target Luciferin 4-monooxygenase (Photinus pyralis) (UniProt P08659). The assay can be described thus: qHTS profiling assay for firefly luciferase inhibitor/activator using purifed enzyme and Km concentrations of substrates (counterscreen for miR-21 project). Further: nearly all actives have a fitted effect of over 55% in size. To be noted: purified FLuc, luminescence inhibition; series mostly up to 57.5 µM. The source says: MLPCN Grant: 1 R21 NS059478-01 (miR-21 grant) Assay Provider: NCGC NCGC Assay Overview: Firefly (Photinus pyralis) luciferase is one of the most commonly used transcriptional reporters for a number of reasons. It is considered one of the more dynamically responsive reporters -that is, responsive to changes in reporter transcription - as it requires no post-translational modifications and is enzymatically active directly after protein synthesis (Wood, 1998). Additionally, the half-life of the luciferase protein is short relative to other reporter-gene products (Wood, 1995). Whereas reporters with long half-lives potentially allow for increased signal due to accumulation of reporter-gene product, once accumulated in the cell, dynamic changes in reporter-gene expression may be difficult to detect(Fan and Wood, 2007; Almond et al., 2004). It has been shown that wild-type P. pyralis luciferase has a half-life of approximately […] hours in mammalian cells (Thompson et al., 1991). Firefly luciferase reporter-gene assays are also generally considered one of the most sensitive assay types (Wood, 1995; Wood, 1998). Although light produced in a bioluminescence reaction is of lower intensity than that produced during fluorescence emission, this is offset by little to no background light inherent to luminescent assays. Thus the luciferase reporter can be expressed at much lower levels than fluorescent proteins while still providing robust signal. # However, it was initially observed, in 1991, by Thompson et al., that compounds that resemble the substrates of firefly luciferase (FLuc) can act as competitive inhibitors of the enzyme, and that these compounds, upon interaction with luciferase in the cell, can actually stabilize the protein and increase its half-life. Accumulated intracellular FLuc protein can be measured as an increase in luminescence signal, upon addition of detection reagents (which contain high concentrations of FLuc substrates) commonly used in high-throughput screening. In cell-based reporter gene assays that use FLuc as the reporter gene to quantitate the potential influence of a given compound against the target biology, this apparent increase in luminescence can mistakenly be interpreted as identification of a compound that is active against the target of interest. This is the case for the miR-21 FLuc reporter gene assay used to identify inhibitors of the miR-21 pathway (PubChem AID 2289) - compounds of interest will inhibit miR-21 biogenesis/expression or activity, and are identified by causing an increase in luminescence, due to increased FLuc translation. However, FLuc inhibitory compounds that stabilize the FLuc protein will give an identical read-out, making it difficult to distinguish compounds that are active against the target from those active against FLuc. Previous profiling work to determine the prevalence of compounds that affect FLuc enzymatic activity (PubChem AID 411) identified that ~3% of the MLSMR library (then at ~72K) inhibited FLuc. […] Since the MLSMR had grown to ~350K compounds, and since it was expected that a significant percentage of compounds found active in the miR-21 FLuc assay would be FLuc inhibitors, the library was screened for activity against FLuc using a biochemical assay of purified FLuc and KM concentrations of FLuc substrates (D-luciferin and ATP).
NCGC Assay Protocol Summary: Reagents: 50mM Tris acetate, pH 7.5; 10mM Mg acetate; 10uM D-luciferin (Sigma #L9504); 10uM ATP; 0.01% Tween-20; 0.05% BSA; 10nM P. pyralis luciferase (Sigma #L9506) Control compounds used were two known firefly luciferase inhibitors (compounds (2) and (5) in Auld et al., 2010), and DMSO. […]
With `Cc1ccc2nc(/C(C#N)=C\c3ccc(OC(=O)c4cccs4)cc3)[nH]c2c1`, the Potency entry was “inactive”.
The entry for `COc1ccccc1OCC(=O)Nc1nnc2n1CCS2` is “inactive”.
The entry for `CCc1ccccc1N(C)C(=O)C1CCCN(c2ncnc3onc(-c4ccc(F)cc4)c23)C1` (stereo not given) is “inactive”; for `Cc1cccc(-n2ncc(C(=O)N3CCc4ccccc4C3)c2C2CCN(C(=O)OC(C)(C)C)CC2)c1` it is “inactive”.
The entry for `Cc1ccc(C(=O)Nc2ccc(C(=O)O)cc2)cc1S(=O)(=O)Nc1ccccc1` is “inactive”.
With `Cn1c(CNc2nc(-c3ccccc3)cs2)nnc1SCC(=O)c1ccccc1`, the Potency result was “inactive”.
Turning to `CCC1C/C(=C/c2cccs2)C(=O)/C(=C/c2cccs2)C1` (stereo not given), the Potency entry is “inactive”.
The entry for `O=C(CSc1nc2ccccc2[nH]1)Nc1nc(-c2ccccc2)c(-c2ccccc2)o1` is “inactive”; for `C/C(=N\NC(N)=S)c1cccnc1` it is “inactive”.
Under `CC1CN/C(=C\C(=O)c2ccc(Br)cc2)C(=O)N1` (stereo not given) stands 1.9 µM (active).
The entry for `COc1ccc(Cn2ccc3nc(C)c(C(=O)Nc4ccc(C)c(F)c4)cc3c2=O)cc1` is “inactive”; for `CCCc1cc(C(=O)Nc2ccc(C(=O)OC)cc2)cs1` it is “inactive”; for `Cc1ccccc1-c1nc(SCC(=O)N(C)c2ccccc2)c2c(=O)n(C)c(=O)n(C)c2n1` it is “inactive”.
On to `Cc1ccc(NC(=O)Cn2cnc3nc4c(cc3c2=O)CCCC4)cc1Cl`, for which the Potency entry was “inactive”.
Under `Cc1cc(OCc2cc(C(=O)NCc3cc(C(C)C)no3)no2)cc(C)c1Cl` stands 4.78 µM (active); under `O=C(CC(=O)N/N=C\c1cccc(Cl)c1Cl)NCc1ccccc1`, “inactive”; under `COc1cc2ccccc2cc1C(=O)Nc1ccc(NC(=O)c2cccs2)cc1`, “inactive”.
The entry for `CN(C(=O)CCn1c(=S)oc2ccccc21)C1CCCCC1` is “inactive”; for `COc1ccccc1C(=O)NC(CCSC)C(=O)N1CCN(C/C=C/c2ccccc2)CC1` (stereo not given) it is “inactive”.
The entry for `Cc1cc(C)cc(NC(=S)NCCc2c[nH]c3ccccc23)c1` is “inactive”; for `O=C(CSC(=S)N1CCOCC1)c1ccccc1` it is 3.01 µM (active).
With `N#CCc1ccc(OC(=O)c2cccnc2)cc1`, the Potency result was “inactive”.
Take `C=CCc1c(C)nc2cc(-c3ccccc3)[nH]n2c1=O`: the Potency is 6.01 µM (active).
The entry for `CCOC(=O)CCCN1CC(O)=C(c2nc3ccccc3s2)C1=N` is “inactive”; for `CCOC(=O)c1[nH]c(C)c(CCC(=O)N2CCN(c3ccccc3)CC2)c1C` it is “inactive”; for `Cc1cccc(C(=O)c2cccc(C)c2)c1` it is “inactive”.
As to `Cc1ccc(C(NC(=O)N2CCCC2)C(Cl)(Cl)Cl)cc1F` (stereo not given), the Potency entry is “inactive”.
The figure for `COc1ccc(C(=O)COC(=O)CCCC(=O)Nc2cc(C(F)(F)F)ccc2Cl)cc1` is 2.13 µM (active); for `Cc1ccc(-n2nc(CO)c(C(=O)NCCc3ccccc3)n2)cc1` it is “inactive”; for `CCCSc1nc2[nH]ncc2c(=O)[nH]1` it is “inactive”.
`COc1ccc(CCNC(=O)COC(=O)Cc2cccc(F)c2)cc1`: the Potency entry was “inactive”.
The entry for `Cc1oc2ccc(O)c(CN3CCCCC3)c2c1C(=O)Nc1cccc(C(F)(F)F)c1` is “inactive”; for `Cc1c(C(=O)NCc2ccccc2Br)oc2ccc3c(c12)C(=O)CC(C)(C)O3` it is 1.69 µM (active).
The figure for `CCOC(=O)c1cn[nH]c1NC(=S)Nc1ccccc1` is 2.13 µM (active); for `CC(C)c1ccc(OCC(=O)N(Cc2ccc(N(C)C)cc2)C2CCS(=O)(=O)C2)cc1` (stereo not given) it is “inactive”; for `O=C(Nc1ccccc1)c1ccco1` it is “inactive”.
The entry for `O=C(CSc1nnc(-c2ccncc2)n1-c1ccccc1)Nc1ccc(Cl)c(Cl)c1` is “inactive”; for `O=C(Cn1[nH]c(=O)c2ccccc2c1=O)Nc1cccc(-c2nnc3n2CCCCC3)c1` it is “inactive”.
In the case of `CN(C(=O)c1cccc(OC2CCN(S(=O)(=O)N(C)C)CC2)c1)C1CCOC1` (stereo not given), the Potency result is “inactive”.
The entry for `NS(=O)(=O)c1ccc2nc(NC(=O)COc3ccccc3)sc2c1` is “inactive”; for `COc1cccc(CNC(=O)Cn2c(=O)c3cccn3c3ccc(F)cc32)c1OC` it is “inactive”; for `CC(C)c1ccc(NC(=O)CN(C)S(=O)(=O)c2ccc3c(c2)c(=O)n(C)c(=O)n3C)cc1` it is “inactive”.
The entry for `CCCN(CCC)C(=O)C1CCCN(c2ncnc3c2nc2n3CCCCC2)C1` (stereo not given) is “inactive”.
Under `CCOc1ccc(N(C)S(=O)(=O)c2cc(-c3cnc(C)o3)ccc2OC)cc1` stands “inactive”.
Take `CC(=O)N1c2ccc(S(=O)(=O)N3CCCCCC3)cc2CC1C(=O)NCc1ccccc1C` (stereo not given): the Potency result was “inactive”.
Under `O=C(Cc1ccccc1)Nc1ccc(NC(=O)c2cccnc2)cc1` stands “inactive”.
For `COc1cc(NS(=O)(=O)c2ccc3c(c2)OCC(C(=O)N2CCCC2)O3)cc(OC)c1` (stereo not given), the Potency entry is “inactive”.
As to `Cc1cc(C)nc(N/N=C/c2ccncc2)n1`, the Potency entry was “inactive”.
The entry for `COc1ccc(NC(=O)c2cnc(Nc3ccc(C)c(Cl)c3)c3ccccc23)cc1OC` is “inactive”.
Under `Cn1c(CCN2CCCCCC2)nc2cc(NC(=O)Nc3ccccc3)ccc21` stands 21.3 µM (active); under `N/C(Cc1ccc([N+](=O)[O-])cc1)=N\OC(=O)C1CCCCC1`, “inactive”; under `CC(=O)Nc1nc(C)c(-c2csc(Nc3ccc(S(N)(=O)=O)cc3)n2)s1`, “inactive”.
The figure for `CCOc1ccc(-c2ccc(SCC(=O)N3CCOCC3)nn2)cc1` is 3.38 µM (active); for `Cc1cc(Br)ccc1NC(=S)NC1CCCC1` it is “inactive”.
In the case of `CCOC(=O)C(=O)Nc1nc(-c2ccccc2)c(CC)s1`, the Potency result is “inactive”.
For `C=CCSc1ccc(S(=O)(=O)N2CCN(C)CC2)cn1`, the Potency entry is “inactive”.
Under `Cc1cc(C(C)(C)C)n2nc(C)c(-c3ccccc3)c2n1` stands “inactive”; under `CCc1ccc2ncc3c(-c4ccc(C)cc4)nn(CC(=O)NCc4ccccc4)c3c2c1`, “inactive”.
The figure for `Cc1cccc(C)c1-n1c(C)cc(/C=C2\C(=O)NN(c3ccccc3)C2=O)c1C` is 3.38 µM (active); for `COc1ccc(/C(O)=C2/C(=O)C(=O)N(c3nc(C)c(C)s3)C2c2ccco2)cc1` (stereo not given) it is “inactive”; for `C=CCNC(=S)NNC(=O)COc1c(Cl)cc(Cl)cc1Cl` it is “inactive”.
`O=C(NCc1ccco1)C1(c2ccc(Cl)cc2)CCCC1`: the Potency entry is “inactive”.
The entry for `CCOC(=O)N1CCC(NC(=O)c2ccc3nc(N4CCOCC4)sc3c2)CC1` is “inactive”.
Under `NC(=O)c1c(NC(=O)c2ccccc2)sc2c1CCCC2` stands 0.675 µM (active).
The entry for `CC1CCCCC1NC(=O)COC(=O)Cc1ccc(Cl)cc1` (stereo not given) is “inactive”.
